Measurements as given in PubChem BioAssay (NCATS).
Results filed as inconclusive are left out. Calls of active or inactive are those of the source. Unless noted, the call rests on the fitted dose curve; in most records, active means well fitted curve in the direction sought with a large enough effect; inconclusive means small, poorly fitted or top-dose-only effect, or another doubt; inactive means no such curve, though single readings can be large; an effect the other way counts as inactive or inconclusive.

Legend:
[1] = Cell Viability - BJ (AID 421; calls by dose curve;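 further: potency means the concentration at half of the fitted maximal effect; cells exposed to compound for 40 hours at 37 °C before readout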); conditions: BJ fibroblast viability, qHTS
Method in brief: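 Quantitative HTS: ATP depletion in BJ cells after 40 hr compound exposure in complete culture medium, detected with CellTiter-Glo; AC50 from standard Hill fits.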

[2] = Cell Viability - Jurkat (AID 426;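 active means dose-dependent loss of cell ATP signal giving a full or clear fitted curve, ranked by lower potency value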;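 further: potency means the concentration at half of the fitted maximal effect; cells exposed to compound for 40 hours at 37 °C before ATP read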); conditions: qHTS
Method in brief: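 Luminescent ATP read-out (CellTiter-Glo, 20 min at room temperature) after 40 hr compound exposure at 37 °C of Jurkat E6-1 cells, 5000/well. Decreased ATP taken as cytotoxicity; AC50 from standard Hill equation.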

[3] = Cell Viability - Hek293 (AID 427;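 active means compounds whose dose-response curve shows a full or clear partial loss of cell viability, called from curve shape rather than a numeric limit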;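 further: potency means the concentration at half of the fitted maximal effect; cells exposed to compound for 40 hours at 37 °C before reading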); conditions: qHTS
Method in brief: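 AC50 values derive from Hill-modelled concentration-response of ATP-based luminescence, normalized between DMSO-only and 100 uM tamoxifen controls. Cells were exposed in complete culture medium for 40 hr at 37 °C before detection.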

[4] = Cell Viability - HepG2 (AID 433; calls by dose curve;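 further: potency means the concentration at half of the fitted maximal effect; potency for ATP loss meaning cytotoxicity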); conditions: qHTS
Method in brief: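 Cytotoxicity is scored as loss of intracellular ATP in HepG2 cells exposed to compounds for 40 h. Concentration-response curves, normalized to DMSO and 100 uM tamoxifen, give AC50 values.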

[5] = Cell Viability - MRC5 (AID 434; calls by dose curve;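 further: potency means the concentration at half of the fitted maximal effect; cells exposed to compound for 40 hours at 37 °C; potency reflects cytotoxicity seen as loss of intracellular ATP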); conditions: MRC5 lung fibroblast viability, qHTS
Method in brief: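 Decrease in intracellular ATP, quantified by luciferase light output, reflects compound toxicity toward MRC5 cells exposed for 40 hr in complete culture medium. Concentration-response curves, scaled between DMSO and 100 uM tamoxifen, gave AC50 values.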

[6] = Cell Viability - SK-N-SH (AID 435; calls by dose curve; further: potency means the concentration at half of the fitted maximal effect); conditions: SK-N-SH neuroblastoma cell viability qHTS
Method in brief: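 Cells seeded at 1500 per well and incubated 5 hr at 37 °C. Compound added, then 40 hr at 37 °C. CellTiter-Glo added, 20 min at room temperature, luminescence read.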

[7] = target: Mitogen-activated protein kinase 10 (Mus musculus) (UniProt Q61831); assay: JNK3 AlphaScreen Assay (AID 530; active means well fitted curve in either direction with a large enough effect, not every such curve was filed as active;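 further: kinase came from lysate of stimulated human HepG2 cells; signal reports phosphorylation of biotinylated GST-cJun 1-79 at Ser73 with 10 µM ATP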); conditions: JNK3 lysate, c-Jun phosphorylation; series mostly up to 57.1 µM
Method in brief: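 Biotinylated GST-cJun(1-79) served as substrate for JNK3 in HepG2 lysates stimulated with IL-1beta and TNF-alpha. ATP was 10 uM final, pH 7.6. Ser73 phosphorylation was quantified by AlphaScreen (680 nm excitation).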

[8] = Cell Viability - N2a (AID 540); conditions: N2a mouse neuroblastoma cell viability; series mostly up to 92.2 µM; further: nearly all actives have a fitted effect of over 45% in size
Method in brief: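 N2a mouse neuroblastoma, 1500 cells/well, 5 hr settle; compound 40 hr, 37 °C; CellTiter-Glo 20 min RT; luminescence; Hill-fit AC50.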

[9] = Cell Viability - NIH 3T3 (AID 541); conditions: NIH 3T3 cell viability, qHTS; series mostly up to 92.2 µM; further: nearly all actives have a fitted effect of over 25% in size
Method in brief: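 qHTS format; 40 hr compound exposure, 37 °C; CellTiter-Glo luminescence (cellular ATP) read-out after 20 min at RT. Decrease in ATP = cytotoxicity; AC50 from standard Hill fit.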

[10] = Cell Viability - HUV-EC-C (AID 542); conditions: HUV-EC-C endothelial cell viability, qHTS; series mostly up to 92.2 µM; further: nearly all actives have a fitted effect of over 35% in size
Method in brief: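 Luminescent ATP read-out (CellTiter-Glo, 20 min room temperature) after 40 hr compound treatment of HUV-EC-C cells at 37 °C. Concentration-response data fitted with the standard Hill equation to give AC50; tamoxifen and doxorubicin served as positive controls.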

[11] = Cell Viability - H-4-II-E (AID 543); conditions: H-4-II-E rat hepatoma viability; series mostly up to 92.2 µM; further: nearly all actives have a fitted effect of over 35% in size
Method in brief: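 qHTS, rat hepatoma H-4-II-E, 1500 cells/well; 40 hr compound exposure, 37 °C; CellTiter-Glo ATP luminescence after 20 min RT; AC50 by standard Hill fit.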

[12] = Cell Viability - SH-SY5Y (AID 544); conditions: SH-SY5Y neuroblastoma cell viability; series mostly up to 92.2 µM; further: nearly all actives have a fitted effect of over 55% in size
Method in brief: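 SH-SY5Y, 1500 cells/well, 5 hr pre-incubation 37 °C; cpd 40 hr 37 °C; CellTiter-Glo 20 min RT; luminescence (ATP) read. qHTS concentration-response, Hill fit → AC50. Tamoxifen, doxorubicin as positive controls.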

[13] = Cell Viability - Renal Proximal Tubule (AID 545); conditions: renal proximal tubule cells viability, primary cells of rat origin; series mostly up to 91.7 µM; further: nearly all actives have a fitted effect of over 40% in size
Method in brief: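 Cytotoxicity is scored as a concentration-dependent drop in cellular ATP in primary rat renal proximal tubule cells exposed for 40 hr. AC50 derives from Hill modelling.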

[14] = Cell Viability - Mesenchymal (AID 546); conditions: mesenchymal cells viability, qHTS; series mostly up to 91.7 µM;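 further: cells exposed to compound for 40 hours before reading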
Method in brief: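 In this qHTS cytotoxicity format, glomerulus-derived human mesenchymal kidney cells received compound for 40 hr, then luciferase-based ATP quantitation. Concentration-response data were fitted with the Hill equation.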

[15] = Cellular Toxicity (caspase-3) HepG2 (AID 654); conditions: HepG2 caspase-3 activation, luminescence, 0% = DMSO only, 100% = tamoxifen; series mostly up to 92.2 µM;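 further: cells exposed to compound for 16 hours before reading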
Method in brief: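 Luminescent Caspase-Glo 3/7 readout after 16 hr compound exposure of human hepatocellular carcinoma HepG2 cells at 37 °C; qHTS concentration-response, normalized DMSO = 0%, 100 uM tamoxifen = 100%; AC50 by standard Hill equation.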

[16] = Cellular Toxicity (caspase-3) Jurkat (AID 655); conditions: Jurkat caspase-3 activation, luminescence, DMSO = 0%, tamoxifen = 100%; series mostly up to 92.2 µM;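 further: cells exposed to compound for 16 h at 37 °C before reading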
Method in brief: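 Caspase 3/7 activation is scored as increased luminescence in Jurkat cells cultured with compound for 16 hours in complete medium. AC50 values come from Hill fits of qHTS concentration-response data normalized to DMSO and 100 uM tamoxifen controls.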

[17] = Cellular Toxicity (caspase-3) HUV-EC-C (AID 656); conditions: HUV-EC-C cells, caspase-3 activation (apoptosis), vehicle = 0, 100 µM tamoxifen = 100%; series mostly up to 92.2 µM
Method in brief: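 Read-out: luminescence proportional to caspase 3/7 activity, measured 20 min after adding Caspase-Glo 3/7 reagent. Cells (HUV-EC-C) had received compound for 16 hr at 37°C. Increases relative to DMSO and 100 uM tamoxifen gave concentration-response AC50 values.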

[18] = Cellular Toxicity (caspase-3) SHSY5Y (AID 657); conditions: SH-SY5Y caspase-3 activation, DMSO zero, 10 µM staurosporine = 100%; series mostly up to 91.7 µM;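 further: cells exposed to compound for 16 hours at 37 °C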
Method in brief: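 Cells plated and incubated 5 h at 37 °C, dosed over a concentration range, incubated 16 h, then given Caspase-Glo 3/7 reagent for 1 h at room temperature before luminescence reading. Staurosporine (10 uM) defined full stimulation.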

[19] = Cellular Toxicity (caspase-3) BJ (AID 658); conditions: BJ fibroblasts, luminescence, normalized: DMSO 0%, staurosporine 100%; series mostly up to 91.7 µM
Method in brief: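 Plated BJ cells (1000/well) rested 5 hr, received compound for 16 hr at 37 °C, then Caspase-Glo 3/7 reagent for 1 hr at room temperature before luminescence reading.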

[20] = Cellular Toxicity (caspase-3) MRC-5 (AID 659); conditions: MRC-5 cells, luminescence, normalized: DMSO 0%, 10 µM staurosporine 100%; series mostly up to 91.7 µM
Method in brief: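 Apoptosis readout in MRC-5 cells: luciferase light generated after caspase 3/7 cleaves a peptide-aminoluciferin substrate, measured post 16 hr compound incubation at 37 °C.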

[21] = Cellular Toxicity (caspase-3) Mesangial (AID 660); conditions: mesangial cells, normalized: DMSO 0%, 100 µM tamoxifen 100%; series mostly up to 91.7 µM;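 further: cells exposed to compound for 16 h before the caspase read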
Method in brief: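 Luminescent Caspase-Glo 3/7 readout (aminoluciferin substrate cleavage, 20 min RT) after 16 h compound exposure at 37 °C of normal human mesangial cells. Signal increase normalized between DMSO basal and 100 uM tamoxifen; Hill-equation AC50.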

[22] = Cellular Toxicity (caspase-3) SK-N-SH (AID 661); conditions: SK-N-SH caspase-3 activation, qHTS, DMSO as zero, staurosporine as full; series mostly up to 91.7 µM
Method in brief: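 Luminescent Caspase-Glo 3/7 read-out after 16 hr compound exposure of SK-N-SH neuroblastoma cells at 37 °C. Signal increase normalized to DMSO (basal) and 10 uM staurosporine (100%); AC50 from Hill equation fits of qHTS concentration-response data.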

[23] = Cellular Toxicity (caspase-3) H-4-II-E (AID 663); conditions: H-4-II-E rat hepatoma, scaled: DMSO 0%, 100 µM tamoxifen 100%; series mostly up to 92.2 µM;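 further: cells exposed to compound for 16 hr before readout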
Method in brief: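 Caspase 3/7 activation measured in H-4-II-E cells in complete culture medium after 16 hr treatment at 37 °C, using luciferase-coupled substrate readout; AC50 values come from Hill-equation fits of normalized concentration-response data.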

Measured: Potency

CC(C)(c1cc(Br)c(O)c(Br)c1)c1cc(Br)c(O)c(Br)c1
inactive: [1] > 92 µM | [2] > 92 µM | [3] > 92 µM | [4] > 92 µM | [5] > 92 µM | [6] > 92 µM | [7] | [8] | [9] | [10] | [11] | [12] | [13] | [14] | [15] | [16] | [17] | [18] | [19] | [20] | [21] | [22] | [23]
